± gives the standard deviation of the averaged measurements.
What follows are compounds tested on SUM149 (assay: percent difference in area under dose-response curve of relative cell number, RPMI vs HPLM; higher = drug relatively more effective in HPLM than RPMI (negative = less effective in HPLM)). Details: treatment time: 72 h; dose range: 10-point, 1 nM to 20 µM; media compared: RPMI vs HPLM.

Row | SMILES | percent difference in area under dose-response curve [%]
1 | COc1cc([C@@H]2c3cc4c(cc3[C@@H](O[C@@H]3O[C@@H]5CO[C@@H](C)O[C@H]5[C@H](O)[C@H]3O)[C@H]3COC(=O)[C@H]23)OCO4)cc(OC)c1O [Etoposide] | -22.4
2 | Cc1c(-c2ccc(-c3ccccc3F)cc2)nc2ccc(F)cc2c1C(=O)O [Brequinar] | -6.11
3 | CC(C)CC(=O)Nc1n[nH]c2c1CN(C(=O)C1CCN(C)CC1)C2(C)C | -18.5
4 | Cc1nc2c(-c3cnc(N)nc3)nc(N3CCOCC3)nc2n1C(C)C | -7.54
5 | CC[n+]1c(-c2ccccc2)c2cc(N)ccc2c2ccc(N)cc21 [Ethidium_Bromide] | -18.5
6 | Cc1csc(-c2nnc(Nc3ccc(Oc4ncccc4-c4ccnc(N)n4)cc3)c3ccccc23)c1 | -35.1
7 | CCOC(=O)c1cnc2ccc(-c3cncc(NS(=O)(=O)c4ccccc4)c3)cn12 | -8.07
8 | S=c1nc[nH]c2nc[nH]c12 [6_Mercaptopurine] | -31.7
9 | Cc1cccc(CC(=O)N2CCc3c2ccc(-c2cn(C)c4ncnc(N)c24)c3F)n1 | -5.2
10 | FC(F)c1nc2ccccc2n1-c1nc(N2CCOCC2)nc(N2CCOCC2)n1 | 1.79
11 | CNCCC(Oc1ccc(C(F)(F)F)cc1)c1ccccc1 (centres undefined) [Fluoxetine] | 0.518
12 | CN1CCN(CCOc2cc(OC3CCOCC3)c3c(Nc4c(Cl)ccc5c4OCO5)ncnc3c2)CC1 [Saracatinib] | 14.3
13 | Cc1nccn1-c1ccc(Sc2cccc(C3(C(N)=O)CCOCC3)c2)cc1 | -9.07
14 | O=C(NCCCNc1nc(Nc2cccc(NC(=O)N3CCCC3)c2)ncc1I)c1cccs1 | -9.09
15 | CC(C)c1cc(-c2n[nH]c(=O)n2-c2ccc3c(ccn3C)c2)c(O)cc1O [Ganetespib] | -31.8
16 | Cc1cc(Nc2nc(N[C@@H](C)c3ncc(F)cn3)ncc2Cl)[nH]n1 | -7.89
17 | Cc1cc2c(C(=O)NC[C@H](C)c3ccccc3)c(O)c(O)cc2c(O)c1-c1c(C)cc2c(C(=O)NC[C@H](C)c3ccccc3)c(O)c(O)cc2c1O [Sabutoclax] | -9.94

Row | SMILES | percent difference in area under dose-response curve [%]
18 | CC(C)C[C@H](NC(=O)[C@H](Cc1ccccc1)NC(=O)c1cnccn1)B(O)O [Bortezomib] | -29.8
19 | CC1=C(/C=C/C(C)=C/C=C/C(C)=C\C(=O)O)C(C)(C)CCC1 [Isotretinoin] | -4.74
20 | CCOC(=O)c1[nH]c2cc(Cl)ccc2c1C(C(=O)NC(C)(C)C)N(C=O)Cc1ccc(Cl)cc1 (centres undefined) | 0.502
21 | Cc1cc(CS(=O)(=O)c2ccccc2)cc(OCc2ccc(CN3CCC[C@@H]3CO)cc2)c1 | 1.05
22 | COc1cccc2c1C(=O)c1c(O)c3c(c(O)c1C2=O)C[C@@](O)(C(=O)CO)C[C@@H]3O[C@H]1C[C@H](N)[C@@H](O)[C@H](C)O1 [Epirubicin_HCl] | -23.5
23 | c1ccc2c(CCNc3ccc(Nc4ccncc4)cc3)c[nH]c2c1 | -22.6
24 | COC(=O)c1ccc2c(c1)NC(=O)/C2=C(\Nc1ccc(N(C)C(=O)CN2CCN(C)CC2)cc1)c1ccccc1 | 3.26
25 | C=CC(=O)Nc1cccc(Nc2nc(Nc3ccc(NC4CN(CCF)C4)cc3OC)ncc2C(F)(F)F)c1 | 10.4
26 | O=c1cc(-c2cccc3c2Sc2ccccc2S3)oc(N2CCOCC2)c1 | 4.24
27 | CCC[C@H](Nc1nc(-c2ccc(NC(=O)NCC)c(OC)c2)ncc1C)c1cccnc1 | -15.1
28 | CCCCCCCCc1ccc(CCC(N)(CO)CO)cc1 [Fingolimod] | 3.22 ± 1.4
29 | CN1CCN(c2ccc(OC(F)(F)F)c(Nc3ncc4c(n3)-c3c(c(C(N)=O)nn3CCO)CC4)c2)CC1 | -12.8
30 | COc1cccc2c1C(=O)c1c(O)c3c(c(O)c1C2=O)C[C@@](O)(C(C)=O)C[C@@H]3O[C@H]1C[C@H](N)[C@H](O)[C@H](C)O1 [Daunorubicin_HCl] | -26.8
31 | COc1ccc(-c2ccc3c(N4CCOC[C@@H]4C)nc(N4CCOC[C@@H]4C)nc3n2)cc1CO | -2.88
32 | COc1cc(Br)c(Nc2nc(-c3c(C)nc4ncccn34)cs2)c(Br)c1 | -0.202
33 | Cn1cnc2c(F)c(Nc3ccc(Br)cc3Cl)c(C(=O)NOCCO)cc21 | -3.35
34 | O=C(O)c1ccc2c(c1)nc(Nc1cccc(Cl)c1)c1ccncc12 | 0.753

Source: the supplement of paper PMC11383364
